Source: PubChem BioAssay (EPA / NIEHS)
Values joined by “and” are separate entries in the source; they are usually repeats but may differ in a detail not shown here. Equal entries are not always repeated. A structure can be active in one record and inactive in another. Active and inactive are the calls of the source. The calls were made as follows: active = hit-call score of the fitted dose curve at least 0.9, where 1 is the maximum; inactive = score below 0.9.

Legend:
[1] = read-out: Interleukin-1 alpha (IL1a), IL1A (gene 3552); experiment: BSK_KF3CT_IL1a: BioMAP Diversity Plus: KF3CT Assay for Interleukin-1 alpha (IL1a) Biomarker Activity (AID 2283070); settings: primary human keratinocytes with fibroblasts; actives raise or lower the signal
Method in brief: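 Primary human keratinocyte plus foreskin fibroblast co-culture, dosed and measured at 24 h in 96-well plates. IL-1a level quantified by ELISA; bidirectional fit relative to DMSO.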

[2] = read-out: TIMP metallopeptidase inhibitor 2 (TIMP2), TIMP2 (gene 7077); experiment: BSK_KF3CT_TIMP2: BioMAP Diversity Plus: KF3CT Assay for TIMP metallopeptidase inhibitor 2 (TIMP2) Biomarker Activity (AID 2283071); settings: primary human keratinocytes with fibroblasts; actives raise or lower the signal
Method in brief: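 Keratinocyte–fibroblast co-culture, 24 h exposure; TIMP-2 ELISA, DMSO-normalised bidirectional fit. Parallel SRB (0.1%, TCA-fixed, 560 nm) total-protein staining gauges cytotoxicity.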

[3] = read-out: C-C motif chemokine 2 (Homo sapiens) (UniProt P13500); experiment: BSK_KF3CT_MCP1: BioMAP Diversity Plus: KF3CT Assay for Monocyte Chemoattractant Protein 1 (MCP1/CCL2) Biomarker Activity (AID 2283073); settings: primary human keratinocytes with fibroblasts; actives raise or lower the signal
Method in brief: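 Keratinocytes and foreskin fibroblasts were co-cultured, dosed with chemical, and sampled 24 h later. MCP-1 was quantified by ELISA, and the endpoint was analyzed with bidirectional fitting using DMSO as negative control.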

[4] = read-out: Matrix Metallopeptidase 9 (MMP9), MMP9 (gene 4318); experiment: BSK_KF3CT_MMP9: BioMAP Diversity Plus: KF3CT Assay for Matrix Metallopeptidase 9 (MMP9) Biomarker Activity (AID 2283074); settings: primary human keratinocytes with fibroblasts; actives raise or lower the signal;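 as to AC50: MMP9 protein level quantified by ELISA in the co-culture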
Method in brief: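 Human keratinocyte and foreskin fibroblast co-culture exposed to chemicals for 24 h; MMP9 biomarker measured by ELISA, bidirectional fitting relative to DMSO; cytotoxicity tracked by SRB total protein staining in parallel cultures.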

[5] = read-out: urokinase plasminogen activator (uPA), PLAU (gene 5328); experiment: BSK_KF3CT_uPA: BioMAP Diversity Plus: KF3CT Assay for urokinase plasminogen activator (uPA) Biomarker Activity (AID 2283075); settings: primary human keratinocytes with fibroblasts; actives raise or lower the signal
Method in brief: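 Primary human keratinocyte/foreskin fibroblast co-culture exposed to chemical; uPA measured by ELISA at 24 h. Bidirectional fit versus DMSO, with parallel SRB total-protein staining for cytotoxicity.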

[6] = read-out: E-selectin (Homo sapiens) (UniProt P16581); experiment: BSK_LPS_Eselectin: BioMAP Diversity Plus: LPS Assay for Eselectin Biomarker Activity (AID 2283077); settings: primary human HUVEC with PBMC; actives raise or lower the signal
Method in brief: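 Signal of E-selectin, detected by ELISA, served as the endpoint; cells were umbilical vein endothelium with PBMC, read 24 h after treatment. DMSO defined baseline, and both increases and decreases were fitted.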

[7] = read-out: Interleukin-8 (IL8), CXCL8 (gene 3576); experiment: BSK_LPS_IL8: BioMAP Diversity Plus: LPS Assay for Interleukin-8 (IL8) Biomarker Activity (AID 2283078); settings: primary human HUVEC with PBMC; actives raise or lower the signal
Method in brief: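 Endothelial cells and PBMC from human donors are co-cultured, treated with chemicals and LPS, then assayed for IL-8 by ELISA after 24 h. Parallel SRB staining (0.1% SRB after 10% TCA fixation, 560 nm) flags cytotoxicity.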

[8] = BSK_LPS_SRB: Viability Assessment in the BioMAP Diversity Plus: LPS Assay (AID 2283079); settings: primary human HUVEC with PBMC;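 also: total protein by sulforhodamine B absorbance as a cytotoxicity measure; measured one day after compound addition; fitted in both directions against DMSO so loss or gain of signal counts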
Method in brief: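 Overt cytotoxicity was gauged by sulforhodamine B total-protein staining in a primary human vascular endothelial and mononuclear cell co-culture 24 h post-dosing. Activity was fitted in both directions relative to DMSO.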

CD40, CD40 (gene 958) = experiment: BSK_LPS_CD40: BioMAP Diversity Plus: LPS Assay for CD40 Biomarker Activity (AID 2283076); settings: primary human HUVEC with PBMC; actives raise or lower the signal
Method in brief: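 CD40 signal, measured by ELISA, is fitted in both directions relative to DMSO vehicle. The system is an LPS-driven human vascular primary co-culture of endothelial cells and PBMC, sampled 24 h after compound addition.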

[9] = read-out: Transforming growth factor beta 1 (TGFb1), TGFB1 (gene 7040); experiment: BSK_KF3CT_TGFb1: BioMAP Diversity Plus: KF3CT Assay for Transforming growth factor beta 1 (TGFb1) Biomarker Activity (AID 2283072); settings: primary human keratinocytes with fibroblasts; actives raise or lower the signal
Method in brief: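 Signal changes in either direction, relative to DMSO, define activity here. TGF-b1 is read by ELISA from a human keratinocyte-fibroblast co-culture 24 h post-dose.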

Measured: AC50

Chain of E-selectin (Homo sapiens) (P16581 whole entry, looked up): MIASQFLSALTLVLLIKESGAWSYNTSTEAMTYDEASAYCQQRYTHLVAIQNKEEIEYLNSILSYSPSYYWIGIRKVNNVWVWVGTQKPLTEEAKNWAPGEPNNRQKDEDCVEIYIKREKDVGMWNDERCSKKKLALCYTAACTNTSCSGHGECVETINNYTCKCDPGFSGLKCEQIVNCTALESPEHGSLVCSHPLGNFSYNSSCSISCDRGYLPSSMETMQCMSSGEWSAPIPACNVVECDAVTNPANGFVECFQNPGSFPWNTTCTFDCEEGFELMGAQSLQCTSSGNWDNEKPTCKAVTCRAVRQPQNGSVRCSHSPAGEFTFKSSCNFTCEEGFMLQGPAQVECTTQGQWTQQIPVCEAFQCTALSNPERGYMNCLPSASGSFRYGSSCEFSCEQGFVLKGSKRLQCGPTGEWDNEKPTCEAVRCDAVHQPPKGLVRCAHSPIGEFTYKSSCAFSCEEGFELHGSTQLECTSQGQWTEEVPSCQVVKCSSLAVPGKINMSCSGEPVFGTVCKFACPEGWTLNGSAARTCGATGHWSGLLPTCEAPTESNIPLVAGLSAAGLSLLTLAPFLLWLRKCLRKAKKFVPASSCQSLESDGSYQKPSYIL

CNS(=O)(=O)C(F)(F)C(F)(F)C(F)(F)C(F)(F)C(F)(F)C(F)(F)C(F)(F)C(F)(F)F
inactive: [1] | [2] | [3] | [4] | [5] | [6] | [7] | [8]
active: [4] 20.4 µM | [8] 22.5 µM

C=CC(=O)OCC(F)(F)C(F)(F)C(F)(F)COC(=O)C=C
active: [1] 30 µM and 5.95 µM | [2] 30 µM | [3] 22.3 µM and 12.7 µM | [4] 24 µM and 20.9 µM | [5] 21.1 µM and 25.7 µM | [6] 16.1 µM and 13.1 µM | [7] 15.9 µM and 14.8 µM | [8] 48.6 µM and 47.4 µM

FC(F)(F)C(F)(F)C(F)(F)C(F)(F)C(F)(F)C(F)(F)CC[Si](Cl)(Cl)Cl
not listed: CD40, CD40 (gene 958) | [9]
inactive: all other assays above

OC(O)C(F)(F)C(F)(F)F
not listed: [1] | CD40, CD40 (gene 958) | [9]
inactive: all other assays above

O=C(F)C1(F)C(F)(F)C(F)(F)C(F)(F)C(F)(F)C1(F)F
not listed: [1] | [9]
inactive: all other assays above

NS(=O)(=O)C(F)(F)C(F)(F)C(F)(F)C(F)(F)C(F)(F)C(F)(F)F
inactive: [2] | [3] | [4] | [5] | [6] | [7] | [8]
active: [4] 14.6 µM | [8] 40.1 µM

O=C(O)C(F)(F)C(F)(F)C(F)(F)C(F)(F)C(F)(F)C(F)(F)C(F)F
active: [7] 30 µM
inactive: [2] | [3] | [4] | [5] | [6] | [7] | [8]

O=C1C=CC(=O)N1c1ccc(Cc2ccc(N3C(=O)C=CC3=O)cc2)cc1
active: [2] 2.2 µM | [9] 3.46 µM | [3] 1.99 µM | [4] 5.44 µM | [5] 5.55 µM | CD40, CD40 (gene 958) 10.4 µM | [6] 12.4 µM | [7] 20 µM | [8] 14.6 µM

CO[Si](C)(CCC(F)(F)C(F)(F)C(F)(F)C(F)(F)C(F)(F)C(F)(F)F)OC
not listed: [1] | CD40, CD40 (gene 958) | [9]
inactive: all other assays above

FC(F)(F)C(F)(F)C(F)(F)CC1CO1 (centres undefined)
not listed: [1] | CD40, CD40 (gene 958) | [9]
inactive: all other assays above

O=C(O)C(F)(F)C(F)(F)C(F)(F)C(=O)O
not listed: [1] | [9]
inactive: all other assays above

CCN(CC)c1ccc2c(c1)Oc1cc(N(CC)CC)ccc1C21OC(=O)c2ccccc21
active: [7] 6.55 µM
not listed: [1] | CD40, CD40 (gene 958)
inactive: all other assays above

Cc1cc(O)c(C(C)(C)C)cc1C(C)(C)C
active: [2] 2.05 µM | [9] 3.85 µM | [3] 3.37 µM | [4] 5.96 µM | [5] 3.78 µM | [6] 6.95 µM | [7] 9.26 µM | [8] 7.74 µM

NC(O)(C(F)(F)F)C(F)(F)F
active: [7] 5.33 µM
inactive: [2] | [3] | [4] | [5] | CD40, CD40 (gene 958) | [6] | [7] | [8]

CCOC(C=C(C)CCC=C(C)C)OCC
active: [2] 31.2 µM | [9] 3.97 µM | [4] 20 µM | [5] 3.97 µM | [6] 35 µM | [8] 31.9 µM
inactive: [7]

OCC(F)(F)C(F)(F)C(F)(F)CO
not listed: [1] | CD40, CD40 (gene 958) | [9]
inactive: all other assays above

OCC(F)(F)C(F)(F)C(F)(F)C(F)(F)C(F)(F)C(F)(F)C(F)(F)C(F)(F)CO
inactive: [5] | [6] | [7] | [8]
active: [2] 55.2 µM and 48.6 µM | [3] 50.8 µM and 42.3 µM | [4] 50.3 µM and 49.4 µM | [6] 0.559 µM

O=C(O)C(F)(F)OC(F)(F)C(F)(F)OC(F)(F)C(F)(F)OC(F)(F)F
active: [7] 9.98 µM and 20 µM
inactive: [2] | [3] | [4] | [5] | [6] | [7] | [8]

C=C(C)C(=O)OCC(F)(F)C(F)(F)C(F)(F)C(F)F
not listed: [1] | [9]
inactive: all other assays above

CN(C(=O)C(F)(F)C(F)(F)C(F)(F)F)[Si](C)(C)C
not listed: [1] | CD40, CD40 (gene 958) | [9]
inactive: all other assays above

O=S(=O)(O)CCC(F)(F)C(F)(F)C(F)(F)C(F)(F)C(F)(F)C(F)(F)C(F)(F)C(F)(F)F
not listed: [1] | CD40, CD40 (gene 958) | [9]
inactive: all other assays above

CCOC(=O)CC(=O)C(F)(F)C(F)(F)F
not listed: [1] | CD40, CD40 (gene 958) | [9]
inactive: all other assays above

COC(F)(C(F)F)C(F)(F)F (centres undefined)
not listed: [1] | CD40, CD40 (gene 958) | [9]
inactive: all other assays above

NC(=O)C(F)(F)C(F)(F)C(F)(F)C(F)(F)C(N)=O
not listed: [1] | [9]
inactive: all other assays above

C[C@]12CC[C@H]3C(=CCc4cc(O)ccc43)[C@@H]1CCC2=O
not listed: [1] | CD40, CD40 (gene 958)
inactive: all other assays above

OCCCC(F)(F)C(F)(F)C(F)(F)C(F)(F)C(F)(F)C(F)(F)C(F)(F)C(F)(F)F
active: [2] 14.5 µM and 8.21 µM | [3] 11 µM and 8.31 µM | [4] 9.36 µM and 10.8 µM | [5] 14.9 µM and 9.45 µM | [6] 15.3 µM and 30 µM | [7] 45.9 µM and 42.5 µM | [8] 41.5 µM and 45.7 µM

O=S(=O)(OCC(F)(F)F)C(F)(F)C(F)(F)C(F)(F)C(F)(F)F
inactive: [2] | [3] | [4] | [5] | [6] | [7] | [8]
active: [5] 9.13 µM | [6] 41.4 µM

CCN(CCO)S(=O)(=O)C(F)(F)C(F)(F)C(F)(F)C(F)(F)C(F)(F)C(F)(F)C(F)(F)C(F)(F)F
active: [3] 14.4 µM | [4] 21.7 µM and 20.9 µM | [6] 5.95 µM | [8] 39.4 µM and 38.2 µM
inactive: [2] | [3] | [5] | [6] | [7]

NC(=O)C(F)(F)C(F)(F)C(F)(F)C(F)F
inactive: [2] | [3] | [4] | [5] | CD40, CD40 (gene 958) | [6] | [7] | [8]
active: [7] 22.7 µM

CCN=C1C=CC(=C(c2ccc(N(CC)CC)cc2)c2ccc(N(CC)CC)cc2)c2ccccc21
active: [2] 1.87 µM and 1.66 µM | [3] 3.2 µM and 2.66 µM | [4] 1.61 µM and 1.54 µM | [5] 2.62 µM and 1.92 µM | CD40, CD40 (gene 958) 244 nM and 1.3 µM | [6] 974 nM and 574 nM | [7] 782 nM and 483 nM | [8] 2.39 µM and 2.33 µM

CCN(CC)c1ccc(N=Nc2ccccc2)cc1
active: [4] 9.24 µM | CD40, CD40 (gene 958) 28.6 µM | [7] 20 µM | [8] 29.6 µM
not listed: [1]
inactive: all other assays above

NC(=O)C(F)(F)C(F)(F)C(F)(F)C(F)(F)C(F)(F)C(F)(F)C(F)(F)F
not listed: [1] | CD40, CD40 (gene 958) | [9]
inactive: all other assays above

NCC(F)(F)C(F)(F)C(F)(F)C(F)(F)C(F)(F)C(F)(F)F
not listed: [1] | [9]
inactive: all other assays above

NC(=O)C(F)(F)C(F)(F)C(F)(F)F
not listed: [1] | CD40, CD40 (gene 958) | [9]
inactive: all other assays above

C[Si](Cl)(Cl)CCC(F)(F)C(F)(F)C(F)(F)C(F)(F)C(F)(F)C(F)(F)F
not listed: [1] | CD40, CD40 (gene 958) | [9]
inactive: all other assays above

Cc1ccc(S(=O)(=O)C(I)I)cc1
active: [2] 2.35 µM | [3] 2.71 µM | [4] 5.24 µM | [5] 6.22 µM | [6] 3.3 µM | [7] 4.27 µM | [8] 5.31 µM
inactive: [9]
